Assay results: PubChem BioAssay (NCI)
The panel holds about 83,000 compounds, 20% with a hit somewhere; the sample as a whole holds those more often.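 In brief: 96-well plates, 48 h treatment, single concentration, percent growth endpoint.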 The source made the active and inactive calls. Rule for the calls: active = growth percent below 10; inactive = the rest.

Key:
Assay in all cases: NCI-60 one-dose screen, 48 h (100 = growth as untreated, 0 = no growth, -100 = all killed)
Conditions in all cases: 10 µM unless noted
[1] = tested on: SR leukemia
[2] = tested on: RPMI-8226 leukemia
[3] = tested on: OVCAR-8 ovarian
[4] = tested on: OVCAR-5 ovarian
[5] = tested on: OVCAR-4 ovarian
[6] = tested on: SK-OV-3 ovarian
[7] = tested on: IGROV1 ovarian
[8] = tested on: OVCAR-3 ovarian
[9] = tested on: HS 578T breast
[10] = tested on: NCI/ADR-RES ovarian
[11] = tested on: T-47D breast
[12] = tested on: BT-549 breast
[13] = tested on: MDA-MB-435 melanoma
[14] = tested on: SW-620 colon
[15] = tested on: MCF7 breast
[16] = tested on: HCT-116 colon
[17] = tested on: HCC-2998 colon
[18] = tested on: KM12 colon

Measured: growth

Clc1ccc2c(NC3CCC(NC4CCCCC4)CC3)ccnc2c1 (configuration not stated)
inactive: [2] 39.4% | [3] 52.2% | [4] 84.4% | [5] 50% | [6] 73.4% | [7] 83.4% | [8] 85.3% | [9] 67.5% | [10] 68% | [11] 48.1% | [12] 86.8% | [13] 26.8% | [14] 32.7% | [15] 37.8% | [16] 35.8% | [17] 65.2% | [18] 67.2%
active: [1] -3.32%

CCO/C=N/C1=C(C#N)C(c2ccc(Cl)cc2)c2c(c3ccc(C)cc3[nH]c2=O)O1 (configuration not stated)
inactive: [1] 86.7% | [2] 30.2% | [3] 89.7% | [4] 83.1% | [5] 85% | [6] 85.7% | [7] 68.4% | [8] 103% | [9] 48.8% | [10] 96.1% | [11] 78.4% | [12] 86.7% | [13] 90.7% | [14] 84.6% | [15] 78.7% | [16] 82.4% | [17] 99.5%

Cc1ccc(/C=C2\CN(C(=O)CCN3CCC(=NO)CC3)C/C(=C\c3ccc(C)cc3)C2=O)cc1
active: [1] -0.19% | [2] -9.83% | [4] -8.32% | [7] -14% | [8] 8.71% | [9] 6.55% | [13] -39.8% | [14] -34.1% | [15] -3.62% | [16] -74.5% | [17] -70.7% | [18] -75.3%
inactive: [3] 20.4% | [5] 20.9% | [6] 87.8% | [10] 14.6% | [11] 16.4% | [12] 11.2%

OCCCCCCNc1ncnc2cc(Cl)ccc12
inactive: [1] 64.8% | [2] 83.6% | [3] 94.1% | [4] 119% | [5] 76.2% | [6] 81.3% | [7] 112% | [8] 92.4% | [9] 105% | [10] 95.7% | [11] 72% | [12] 87.1% | [13] 109% | [14] 103% | [15] 97.8% | [16] 81.9% | [17] 106% | [18] 99.7%

O=C1/C(=C/c2ccccc2)Oc2ccc(O)c(I)c21
inactive: [1] 98.2% | [2] 95.4% | [3] 96.7% | [4] 108% | [5] 95.4% | [6] 99.6% | [7] 68.3% | [8] 101% | [9] 80.8% | [10] 99.3% | [11] 77.5% | [12] 84.3% | [13] 103% | [14] 95.5% | [15] 54.8% | [16] 98.2% | [17] 114%

c1ccc(Nc2nc(Nc3ccccc3)nc(Nc3ccccc3)n2)cc1
inactive: [1] 69.8% | [2] 74.5% | [3] 92.2% | [4] 97.1% | [5] 81.2% | [6] 92.7% | [7] 62.5% | [8] 96.4% | [9] 107% | [10] 77.9% | [11] 71.9% | [12] 114% | [13] 89.7% | [14] 88.9% | [15] 65% | [16] 82% | [17] 85.6% | [18] 84.4%

COc1cc(/C=N\NC(=O)CN2CCN(c3cc4c(cc3F)c(=O)c(C(=O)N/N=C/c3cc(OC)c(OC)c(OC)c3)cn4C3CC3)CC2)cc(OC)c1OC
active: [1] 2.97% | [2] 0.709% | [5] -17.7% | [7] -16.6% | [8] -75.2% | [9] -0.587% | [11] -12.3% | [12] -17.7% | [13] -45.1% | [14] 6.11% | [15] 7.55% | [16] -32.5% | [17] -95.2% | [18] -61.7%
inactive: [3] 22.4% | [4] 19.6% | [6] 19.2% | [10] 103%

CC(=O)Nc1scc[n+]1Cc1ccccc1
inactive: [1] 76.6% | [2] 92.2% | [3] 99.3% | [4] 110% | [5] 108% | [6] 99.5% | [7] 109% | [8] 114% | [9] 106% | [10] 102% | [11] 102% | [12] 103% | [13] 110% | [14] 105% | [15] 98.4% | [16] 102% | [17] 103% | [18] 105%

CCCCCCCCCCCCNC(=O)[C@H]1CSC(c2cc(Br)cs2)N1 (some centres not stated)
active: [1] -31.3% | [3] -64.8% | [4] 9.52% | [5] -72.4% | [6] -42.5% | [7] -54.1% | [8] -50.8% | [9] -41.2% | [10] -22.3% | [12] -58.4% | [13] -90.3% | [14] -34.2% | [16] -82% | [18] -55.3%
inactive: [2] 37.7% | [11] 39.4% | [15] 49% | [17] 54.3%

C=C1C(=O)O[C@H]2[C@H]1CC/C(Cn1cc(CNC(=O)/C=C/c3c[nH]c4ccccc34)nn1)=C\CC[C@@]1(C)O[C@@H]21
inactive: [1] 56.6% | [2] 13% | [3] 98.9% | [4] 114% | [5] 100% | [6] 103% | [7] 86.2% | [8] 30.5% | [9] 95.4% | [10] 108% | [11] 107% | [12] 112% | [13] 83.9% | [14] 49.9% | [15] 42% | [16] 63.8% | [17] 118% | [18] 98%

Cc1csc(NC(c2ccccc2)c2c(C)nc3ccccn23)n1 (configuration not stated)
inactive: [1] 94.9% | [2] 79.2% | [3] 102% | [4] 101% | [5] 104% | [6] 97.3% | [7] 108% | [8] 110% | [9] 95.5% | [10] 99% | [11] 86.9% | [12] 97% | [13] 102% | [14] 96.3% | [15] 94.6% | [16] 91% | [17] 105% | [18] 99.8%

COc1cc(-c2ncn(/C=C\C(=O)OC(C)C)n2)cc(C(F)(F)F)c1
active: [1] 2.46% | [3] 9.36% | [5] 0.627% | [8] -42.1% | [9] -7.75% | [10] 2.76% | [12] -62.6% | [13] -34.7% | [14] 0.254% | [15] -24.5% | [16] 2.85% | [17] -39.8% | [18] 0.0792%
inactive: [2] 67.5% | [4] 18.4% | [6] 28.1% | [7] 14.3% | [11] 16.3%

CN1CCN(Cc2ccc(NC(=O)c3cncc(C#Cc4cnc(N)c5ccncc45)c3)cc2C(F)(F)F)CC1
inactive: [1] 20.6% | [2] 18.5% | [3] 29.6% | [5] 25.5% | [8] 35.2% | [10] 71.8% | [11] 43.2% | [12] 49.2% | [15] 35.6% | [17] 33%
active: [4] 9.45% | [6] -12.1% | [7] 4.51% | [9] -0.418% | [13] 9.96% | [14] 3.27% | [16] 8.86% | [18] 9.68%

COc1ccc(C2=C(c3cc(OC)c(OC)c(OC)c3)C(=O)CC2)cc1
active: [6] 7.01% | [8] -65.4% | [9] 6.1% | [10] -49.4% | [13] -19.2% | [16] 6.43% | [17] -11.3% | [18] 5.46%
inactive: [1] 15.7% | [2] 14.1% | [3] 22.8% | [4] 33.1% | [5] 49% | [7] 27.9% | [11] 60.5% | [12] 28.3% | [14] 19.3% | [15] 16.3%

O=C1c2c(c3c4ccccc4n(CCCCCCBr)c3c3[nH]c4ccccc4c23)C(=O)N1O
active: [1] 6.48% | [2] 1.01% | [3] 0.342% | [5] 7.84% | [6] 3.04% | [7] -5.71% | [10] 9.64% | [11] 4.32% | [12] -3.13% | [13] 0.62% | [15] 2.38% | [16] 6.41%
inactive: [4] 19.8% | [8] 15% | [9] 50.3% | [14] 15.1% | [17] 18.3% | [18] 10.8%

COc1cc(C(=O)/C=C/c2c(C)n([O-])c3ccc(C(F)(F)F)cc3[n+]2=O)cc(OC)c1OC
active: [3] 8.63% | [8] -18.9%
inactive: [1] 24.4% | [2] 59.6% | [4] 122% | [5] 89.5% | [6] 87.3% | [7] 111% | [9] 119% | [10] 75.7% | [11] 18.3% | [12] 80.6% | [13] 94.1% | [14] 26% | [15] 45.4% | [16] 21.1% | [17] 105%

O=C(O)c1cn(C2CC2)c2cc(N3CCN(C(=O)/C=C/c4ccc(Cl)cc4)CC3)c(F)cc2c1=O
inactive: [1] 79.7% | [2] 70.7% | [3] 80.5% | [4] 91% | [5] 81% | [6] 66.4% | [7] 67.2% | [8] 78.8% | [9] 65.4% | [10] 86.1% | [11] 65.5% | [12] 50.1% | [13] 82.5% | [14] 102% | [15] 89% | [16] 74.8% | [17] 90.4%
